# From PubChem BioAssay AID720513 (Broad Institute, 2013)
# The whole screen tested about 2,100 compounds, of which about 480 (23%) were called active. Not shown: some 5% with an inconclusive outcome. Not all results are given here. Potency and affinity values are given separately. Unmarked numbers belong to inactive results.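 The calls were made as follows: active = fitted curve reaches 40% activation at or below the top valid concentration, in every replicate test; inconclusive = replicate tests disagree on the call; inactive = the rest, including activity in the opposite direction.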
# Assay: activators raising PGC1a acetylation in cells, dose response, cell-based, cherry-picked samples, set 6 (AID 720513);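 also: cells made to overexpress flag tagged PGC1a plus GCN5 acetyltransferase by viral infection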
# Details: U2OS PGC1a acetylation AlphaLISA, overnight, 0 = neutral, -100 = inhibitor control; series mostly up to 19.5 µM; activation (acetylation increase): at the top concentration
row,SMILES,activation (acetylation increase)
1,Cc1ccc(S(=O)(=O)N[C@H]2C=C[C@H](CC(=O)NCCN3CCCCC3)O[C@H]2CO)cc1,13.8%
2,Cc1ccc2c(Cl)cc(Cl)c(OCc3c(C)noc3C)c2n1,24%
3,COc1ccc(-c2cc(-c3ccccc3)c(C#N)c(S(C)=O)n2)cc1 (centres undefined),-103%
4,COc1ccc(-n2c(SCC#N)nnc2-c2cccnc2)cc1,-52.4%
5,O=C(CC(C(=O)O)c1c[nH]c2ccccc12)c1ccccc1 (centres undefined),26.7%
6,COc1ccc(-c2cc(C(F)(F)F)nc(S(C)(=O)=O)n2)cc1,-80.1%
7,CN(NC(=O)c1ccccc1)C1=NS(=O)(=O)c2ccccc21,29.7%
8,C=CCNS(=O)(=O)c1cccc2cc(C(=O)O)c(O)cc12,-11.3%
9,CCCCOc1ccc(C(=O)C(CN2CCOCC2)c2ccccc2)cc1 (centres undefined),-71.9% [at 10 µM]
10,O=C(C=Cc1ccccc1)CC(c1ccccc1)N1CCOCC1 (centres undefined),-65.4%
11,COC(=O)COc1c(/C=C\c2nc(O)c([N+](=O)[O-])c(=O)[nH]2)cccc1OC,7.96%
12,COc1cccc(C(=O)Nn2cnnc2)c1OC,-11.2%
13,Cc1ccc(N)cc1S(=O)(=O)N(C)C,34.7%
14,COc1ccc(C(=O)NCCCSC)cc1OC1CCN(C(C)C)CC1,7.64%
15,C[C@@H]1CN([C@@H](C)CO)C(=O)c2cc(-c3cccc(C#N)c3)cnc2O[C@H]1CN(C)C(=O)c1ccccn1,-9.58%
16,Cc1cc(C)c(C#N)c(N2CCN(c3ccccc3)CC2)n1,-14.4%
17,Cc1cc(S(=O)(=O)Nc2ccc3ccccc3c2)c(C)s1,-23.3%
18,C=CS(=O)(=O)N(Cc1ccccc1Br)[C@H](CO)Cc1ccccc1,-31.4%
19,C=CCSc1nccc(-c2cc(Cl)sc2Cl)n1,34.1%
20,O=C1C(Cl)=C(N2CCOCC2)C(=O)N1CCc1ccccc1,11.4%
21,O=C(CCC1CCCN(C(=O)c2cc(C3CC3)[nH]n2)C1)N1CCN(c2ccccn2)CC1 (centres undefined),18.2%
22,CN(C)c1ccnc2sc(C(N)=O)c(N)c12,-20.8%
23,Cc1noc(C)c1S(=O)(=O)N(C)C[C@H]1Oc2ccc(NS(=O)(=O)c3cccs3)cc2C(=O)N([C@H](C)CO)C[C@H]1C,9.57%
24,Nc1cc(N)nc(SCC(=O)Nc2ccccc2N2CCOCC2)n1,-30.2%
25,CCOC(=O)CS(=O)(=O)c1nc(-c2ccccc2)cc(C(F)(F)F)n1,-100%
26,CCOc1ccc(/C=C/C(=O)Oc2ccccc2)cc1,-2.16%
27,CSc1cccc(N2CC(C(=O)NCCN3C(=O)S/C(=C\c4cccnc4)C3=O)CC2=O)c1 (centres undefined),7.23%
28,CN(C)C(=O)C[C@@H]1CC[C@@H]2[C@H](COC[C@@H](O)CN2C(=O)C2CCOCC2)O1,-7.2% [at 10 µM]
29,CC(C)C#Cc1ccc([C@@H]2[C@H]3CN(C(=O)NC4CCCC4)CC(=O)N3[C@H]2CO)cc1,20.8%
